Consider eight compounds from PubChem BioAssay (NCI).

Test in all cases: NCI-60 one-dose screen, 48 h (100 = growth as untreated, 0 = no growth, -100 = all killed)
Settings in all cases: 10 µM unless noted

The subject of experiment [1] is NCI-H23 lung.
Experiment [2] has as its system NCI-H226 lung.
Experiment [3] concerns NCI-H322M lung.
For experiment [4], the system named is HOP-62 NSCLC.
Experiment [5] relates to NCI-H460 lung.
Experiment [6] relates to HOP-92 NSCLC.
For experiment [7], the system named is A549/ATCC NSCLC.
Experiment [8] concerns 786-0 renal.
Experiment [9] concerns COLO 205 colon.
In experiment [10] the test system is DU-145 prostate.
Experiment [11] concerns K-562 leukemia.
Experiment [12] concerns MALME-3M melanoma.
Experiment [13] relates to MDA-MB-231 breast.
The test system of experiment [14] is RXF 393 renal.
The subject of experiment [15] is SF-268 CNS.
Experiment [16] has as its system SF-295 CNS.
For experiment [17], the system named is SF-539 CNS.
For experiment [18], the system named is UACC-257 melanoma.
In experiment [19] the test system is M14 melanoma.

This is part of a sample that, as a whole, favours compounds with a hit. Of some 83,000 tested, about 20% had one in any assay.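 Each cell line was grown in a 96-well plate and treated with one concentration of compound for 48 hours. Values below 10 were considered active.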 Values without a mark were called inactive. Calls of active or inactive are those of the source.

Turning to `COc1ccccc1NC(=O)c1sc2nc3c(cc2c1N)C(=O)CCC3`, the growth is 66.7% in experiment [1]; 76.2% in experiment [2]; 59.7% in experiment [3]; 100% in [4]; 19.3% in [5]; 37.5% in [6]. The growth was 34.2% in experiment [7]; 89.1% in [8]; 26.4% in experiment [9]; 86.6% in experiment [10]; 41.5% in experiment [11]; 58.2% in experiment [12]. In addition, the growth in [13] is 57.5%; in experiment [14], 77%; in experiment [15], 102%; in experiment [16] it was 25.7%; in [17], 66.2%; in experiment [18], 58.5%. Also, the growth in experiment [19] is 47.1%.
`CNNc1ncnc2c1cnn2-c1ccc(S(N)(=O)=O)cc1`: the growth in experiment [1] is 94.2%; in experiment [2], 91.3%; in experiment [3] it was 104%; in [4], 85.6%; in [5], 117%; in [6], 41.5%. Also, the growth in [7] was 92.9%; in experiment [8], 91.7%; in [9], 120%; in experiment [10], 112%; in [11], 78.3%; in experiment [12], 112%. The growth in [13] was 89.5%; in experiment [14], 16%; in [15] it was 106%; in experiment [16] it was 84%; in experiment [17], 93.8%; in experiment [18], 89%. Also, the growth in [19] was 95%.
With `O=C(/C=C/c1cccc(Nc2ccnc3cc(Cl)ccc23)c1)c1ccc(Cl)cc1`, the growth in experiment [1] is 45.9%; in experiment [2], 49.5%; in experiment [3], 67.3%; in experiment [4] it was 50.2%; in experiment [5], 66.7%; in [6], 45.8%. Besides, the growth is 79.4% in experiment [7]; 58% in experiment [8]; 80.1% in experiment [9]; 59.6% in [10]; 14.6% in [11]; 62.5% in [12]. Further, the growth in [13] was 60.4%; in experiment [14], 71.9%; in experiment [15], 69.2%; in experiment [16] it was 40.2%; in experiment [17], 62.5%; in experiment [18], 61.3%. Further, the growth in experiment [19] was 54.3%.
Turning to `CCCCCCCC[Si](OCC)(OCC)OCC`, the growth was 98.2% in [1]; 96.1% in experiment [2]; 103% in [3]; 101% in experiment [4]; 107% in [5]; 88.8% in experiment [6]. Besides, the growth in experiment [7] was 102%; in experiment [8], 99.3%; in experiment [9] it was 108%; in [10], 105%; in [11], 99.2%; in experiment [12], 91.6%. For the same compound, the growth was 104% in experiment [13]; 104% in experiment [14]; 104% in experiment [15]; 111% in [16]; 98.8% in [17]; 114% in experiment [18]. The growth in [19] was 98.7%.
As for `COc1ccc2cc(C3=CC(=O)CCC3)ccc2c1`, the growth in [1] was 91.8%; in experiment [2], 55.5%; in experiment [3], 93.6%; in experiment [4] it was 112%; in experiment [5], 110%; in experiment [6], 83.5%. Also, the growth in experiment [7] is 82.6%; in experiment [8] it was 90.5%; in experiment [9], 99.9%; in experiment [10], 103%; in experiment [11], 105%; in [12], 114%. In addition, the growth in [13] was 99.6%; in [14] it was 99.4%; in experiment [15], 103%; in experiment [16], 110%; in experiment [17] it was 95.7%; in [18], 96.6%. In experiment [19], the growth is 104%.
`C=C1CCC2C3(C)COC(c4ccccc4)OC3CCC2(C)C1C/C=C1/C(=O)OCC1OC(C)=O` (configuration not stated): the growth in [1] was 101%; in experiment [2], 59.6%; in experiment [3], 97%; in experiment [4] it was 96.1%; in [5], 103%; in experiment [6], 100%. The growth in experiment [7] is 83.9%; in experiment [8], 95.3%; in experiment [9], 103%; in [10], 108%; in experiment [11], 74.2%; in [12] it was 105%. In addition, the growth is 94.9% in experiment [13]; 41% in experiment [14]; 102% in experiment [15]; 100% in [16]; 105% in experiment [17]; 91.3% in experiment [18]. Also, the growth in [19] was 89.4%.
For the compound `O=CN1N=C(c2ccc(Cl)cc2)CC1c1cccc(Nc2ccnc3cc(Cl)ccc23)c1` (configuration not stated), the growth in [1] is 11.6%; in experiment [2] it was 24.4%; in experiment [3] it was 42.4%; in experiment [4] it was 8.16% (active); in experiment [5] it was 11.1%; in [6] it was 21.5%. In addition, the growth in experiment [7] is 20.9%; in experiment [8] it was 20.5%; in experiment [9], -26.9% (active); in [10] it was 14%; in experiment [11] it was 3.74% (active); in experiment [12], 8.98% (active). Further, the growth is 30.6% in experiment [13]; -0.443% (active) in [14]; 36.7% in experiment [15]; -10.4% (active) in experiment [16]; -25.9% (active) in experiment [17]; 12.1% in [18]. The growth in [19] is 16.2%.
With `O=C(NC1CCCCC1)c1ccc(Nc2ncnc3c2cnn3-c2ccccc2)cc1`, the growth is 72% in experiment [1]; 19.1% in experiment [2]; 64% in experiment [3]; -66.5% (active) in experiment [4]; 42.2% in experiment [5]; 37.7% in experiment [6]. Moreover, the growth was 16.6% in experiment [7]; 72.1% in [8]; 65.4% in experiment [9]; 54.6% in [10]; 73.2% in experiment [11]; 2.93% (active) in experiment [12]. The growth in [13] was 8.76% (active); in [14], 62.2%; in [15], 36.9%; in [16], 73.4%; in [17], 43.7%; in experiment [18] it was 56.5%. In experiment [19], the growth is 69.1%.
